# Laboratory results published in PMC4336329 (PLoS ONE, 2015).
# Screen size: about 310,000 compounds; about 14,000 (4.5%) showed an effect of 50% or more. The effect is printed as a negative number. The entries come from a sample that favours strong results as a whole.
# Molecular target: human ether-à-go-go-related gene (hERG) potassium channel (human, UniProt Q12809)
# Experiment: primary screen, population patch clamp on CHO cells stably expressing hERG; higher = less effect of the substance
# 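Note: peak tail current of the secondary pulse compared with the same well before compound.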
# Chain of human ether-à-go-go-related gene (hERG) potassium channel (Q12809 whole entry, looked up): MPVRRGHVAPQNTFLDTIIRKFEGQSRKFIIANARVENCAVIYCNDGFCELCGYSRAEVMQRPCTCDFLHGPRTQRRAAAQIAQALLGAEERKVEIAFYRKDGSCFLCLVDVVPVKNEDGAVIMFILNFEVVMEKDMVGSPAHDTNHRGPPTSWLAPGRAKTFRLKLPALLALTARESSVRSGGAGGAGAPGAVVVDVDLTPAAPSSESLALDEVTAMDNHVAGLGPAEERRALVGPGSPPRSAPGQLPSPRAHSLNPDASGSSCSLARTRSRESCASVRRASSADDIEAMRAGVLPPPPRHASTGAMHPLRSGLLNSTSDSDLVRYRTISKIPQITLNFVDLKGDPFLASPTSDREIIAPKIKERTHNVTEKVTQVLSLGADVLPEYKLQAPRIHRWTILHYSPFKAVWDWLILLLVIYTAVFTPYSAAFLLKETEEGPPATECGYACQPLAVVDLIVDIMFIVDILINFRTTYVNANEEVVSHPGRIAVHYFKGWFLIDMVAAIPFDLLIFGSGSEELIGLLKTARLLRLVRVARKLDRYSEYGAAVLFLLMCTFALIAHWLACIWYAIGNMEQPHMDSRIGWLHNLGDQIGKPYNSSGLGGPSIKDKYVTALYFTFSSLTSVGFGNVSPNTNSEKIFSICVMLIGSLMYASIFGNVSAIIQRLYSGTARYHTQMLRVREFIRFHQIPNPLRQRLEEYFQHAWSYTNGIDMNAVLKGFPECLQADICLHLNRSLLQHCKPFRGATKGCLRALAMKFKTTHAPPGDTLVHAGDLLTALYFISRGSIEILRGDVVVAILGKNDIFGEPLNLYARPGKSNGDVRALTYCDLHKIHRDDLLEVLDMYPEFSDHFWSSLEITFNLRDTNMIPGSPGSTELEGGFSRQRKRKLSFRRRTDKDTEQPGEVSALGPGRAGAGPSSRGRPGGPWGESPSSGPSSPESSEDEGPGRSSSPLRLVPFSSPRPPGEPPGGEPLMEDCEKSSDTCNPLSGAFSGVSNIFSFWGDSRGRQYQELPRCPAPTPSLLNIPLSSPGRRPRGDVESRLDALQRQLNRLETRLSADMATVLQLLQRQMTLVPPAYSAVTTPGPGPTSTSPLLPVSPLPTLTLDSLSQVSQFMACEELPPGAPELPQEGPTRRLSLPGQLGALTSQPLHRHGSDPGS
row,Structure (SMILES),"hERG current change (%, negative = inhibition) at 10uM [%]"
1,CCCC1=[N+](CC(C)=O)CCn2c(C)ccc21.[Br-],20.1
2,COc1ccc(/C=N/n2c(=O)[nH]c3c([nH]c4ccc(Cl)cc43)c2=O)cc1CN1CCCCC1,-13
3,COc1cccc(-c2cc(C(=O)N3CCN(Cc4ccccc4)CC3)no2)c1,-15.7
4,Cc1ccc(S(=O)(=O)N/N=C/c2ccc(OCC(=O)Nc3ccccc3Cl)cc2)cc1,1.73
5,CC1CCCCN1CC(=O)Nc1ccc2c(c1)OCO2.O=C(O)C(=O)O (stereo not shown),-20.1
6,CCCCN1C(=O)C(=O)N(CC(=O)N2CCc3ccccc32)C1=O,5.05
7,COCCNc1nc(-c2ccc(OC)cc2)c(-c2ccc(OC)cc2)s1,15.3
8,COc1ccc(NC(=O)Nc2c(C)n(C)n(-c3ccccc3)c2=O)cc1,-18.6
9,Cn1cnnc1SCC(=O)c1ccc(O)c(O)c1,18.7
10,COc1ccc(NC(=O)COC(=O)CCCC2=NS(=O)(=O)c3ccccc3N2)cc1Cl,38.8
11,CCOC(=O)c1oc2ccccc2c1NC(=O)c1cc(OC)cc(OC)c1,7.29
12,COCCCNC(=O)CN1CCN(Cc2ccc(Cl)cc2)C1=O,1.74
13,O=c1oc2ccccc2c2c1nnn2CCO,8.06
14,COc1ccc(C2C3=C(CC(C)(C)CC3=O)Nc3c2c(=O)[nH]c(=O)n3Cc2ccccc2)cc1OC (stereo not shown),-3.11
15,Cc1cccc(NC(=S)NC2CCCC2)c1,0.919
16,CSc1nc(N2CCN(Cc3ccc4c(c3)OCO4)CC2)c2ccccc2n1,-16.7
17,CN(C)c1ccc(/C=C/C=N/Nc2nc(N3CCOCC3)nc(N3CCOCC3)n2)cc1,0.992
18,CC(C)(C)OC(=O)N1CCC(CC2CC(c3ccc(Cl)cc3)=NO2)(C(=O)NCC2CCCCC2)CC1 (stereo not shown),-19.5
19,COCCNC(=O)c1cc(-c2ccccc2)n(CC2CC(c3ccc(OC)cc3)=NO2)n1 (stereo not shown),-10.7
20,COc1ccc(Br)cc1CNCCc1ccc2c(c1)OCO2,-60.7
21,N#Cc1nc(COc2ccccc2Cl)oc1NCc1ccc(F)cc1,0.159
22,CC(C)c1ccc2c(c1)C(N1CCN(C)CC1)Cc1cccnc1S2.O=C(O)/C=C\C(=O)O (stereo not shown),-50.6
23,N#Cc1ccc(NCC(=O)N2CCN(S(=O)(=O)c3ccccc3)CC2)cc1,-70.2

row,Structure (SMILES),"hERG current change (%, negative = inhibition) at 10uM [%]"
1,O=C(NC1CC2CCCC(C1)N2Cc1cccs1)N1CCOCC1 (stereo not shown),-6.2
2,COc1ccc(/C=C2/CCc3ccccc3C2=O)cc1OC,-19.8
3,CCOC(=O)C1(Cc2cccc(F)c2)CCN(Cc2ccc(COC)o2)CC1,-23.5
4,CCC(=O)c1ccc(OCC(O)CN2CCN(S(=O)(=O)c3ccc(NC(C)=O)cc3)CC2)cc1 (stereo not shown),-20.5
5,CCOc1ccccc1CNC(=O)C(C)n1nc(C)c2c(C)n(-c3ccccc3)nc2c1=O (stereo not shown),-65.4
6,C/C=C(\C)CN1CCC(n2nccc2NC(=O)CCCc2ccccc2)CC1,-62.9
7,CCNC(=O)C(=O)N1CCC2(CC1)OCCN2S(=O)(=O)c1ccc(C)cc1,2.81
8,COc1ccc(NC(=S)N2CCC(C(=O)c3ccc(C)cc3)CC2)c(OC)c1,24.7
9,COCCNC(=O)C(=O)c1c(-c2ccccc2)[nH]c2ccccc12,1.69
10,COc1cc(/C=N/NC(=O)c2ccccn2)ccc1OC(=O)c1ccc(Br)cc1,1.06
11,COc1ccccc1-c1nnc(SCc2nc3ccccc3s2)n1C,-17
12,Cc1cc(C)cc(NC(=S)NC2CC3CCCC(C2)N3C2CCCC2)c1 (stereo not shown),-77.5
13,CCOC(=O)C1CSC(CC(=O)Nc2ccc(OCC)cc2)C(=O)N1 (stereo not shown),-5.69
14,CCCCc1ccc(N=N/C(C(=O)Nc2cc(OC)c(NC(C)=O)cc2OC)=C(/C)O)cc1,14.2
15,CCc1ccc(/C=C2\SC(=S)N(CCCC(=O)Nc3nccs3)C2=O)cc1,8.83
16,O=C(c1ccc2c(c1)N(Cc1ccc(F)cc1)CCS2)N1CCOCC1,-23.3
17,COC(=O)c1ccc(C[n+]2ccccc2)cc1.[Br-],17.3
18,O=C(NCc1ccc2c(c1)OCO2)C1CCN(Cc2cnn(-c3ccccc3)c2-n2cccc2)CC1,-49.2
19,CC(C)c1cccc(C(C)C)c1NC(=S)Nc1cccc(Cl)c1,5.01
20,CCOc1ccc(NCc2cccn2-c2nnc(N3CCC(C(=O)NCCCN4C(C)CCCC4C)CC3)s2)cc1 (stereo not shown),-69.3
21,CC(=O)Nc1ccc(C2=NN(c3ccccc3)C(c3cccs3)C2)cc1 (stereo not shown),7.7
22,C=CCNc1ncnc2c1cnn2-c1ccc(C)cc1C,3.76
23,COc1ccc2nc3oc(C(=O)NC4CCN(Cc5ccccc5)CC4)cc3cc2c1,-67.1

row,Structure (SMILES),"hERG current change (%, negative = inhibition) at 10uM [%]"
1,COC(=O)c1ccc(C(=O)OC)c(NC(=O)C(C)(C)C)c1,20.7
2,CC(=O)Nc1cccc(N/C(N)=N/c2nc(C)cc(C)n2)c1,4.87
3,CN(CC1CCCN(CCc2ccc(Cl)cc2)C1)C(=O)c1ccco1 (stereo not shown),-25.5
4,COc1ccc(NCC(=O)N/N=C/c2cc([N+](=O)[O-])ccc2N2CCCC2)cc1,-7.82
5,CCCC(=O)N1CCN(c2nc3ccc(Br)cc3s2)CC1,-71
6,CS(=O)(=O)Nc1cccc(C2=NN(S(=O)(=O)c3ccccc3)C(c3cccs3)C2)c1 (stereo not shown),-1.94
7,Cc1ccc(S(=O)(=O)N2CCN(C(=O)c3ccc(N4CCCC4)c([N+](=O)[O-])c3)CC2)cc1,-18.1
8,Br.CN(/N=C/c1ccncc1)C1=NCCN1,5.06
9,COc1ccc(N2CCN(C3CCCN(Cc4cccc(C)c4)C3)CC2)cc1 (stereo not shown),-32.8
10,FC(F)(F)c1ccc(-c2noc(CN3CCCN(C4CCCCC4)CC3)n2)cc1,-75.7
11,O=C1CC2(CCN(C(=O)c3ccccc3F)CC2)Oc2ccccc21,-73.2
12,Cc1ccc(C)c2[nH]c(=O)c(CN(Cc3cccs3)C(=S)NCc3ccco3)cc12,-33
13,Cn1c(=O)cc(OCC(=O)NCCCN2CCN(Cc3ccccc3)CC2)c2ccccc21,-17.8
14,CN1C2CCC1CC(OC(=O)c1ccc(Cl)cc1)C2.Cl (stereo not shown),-48.9
15,Cl.OC(COc1ccc(Cl)cc1)CN1CCN(c2ccccc2)CC1 (stereo not shown),-29.7
16,COC(=O)CNC(=O)c1cc(-c2ccncc2)nc2c(C)c(Cl)ccc12,-27.9
17,O=C(COc1ccc(Cl)cc1)N1CCN(C2CCCC2)CC1.O=C(O)C(=O)O,-83.2
18,O=C(CN1CCC(O)(c2ccc3c(c2)OCO3)CC1)NC1CCCCC1,3.07
19,CN1CCCN(Cc2nc(-c3cccc(C(F)(F)F)c3)no2)CC1,-60.2
20,O=C(c1ccco1)N1CCN(c2ccc(Cl)cc2)CC1,-40.7
21,COc1cc(OC)c(-c2sc(Nc3ccccc3)n[n+]2-c2ccc(F)cc2)cc1OC.[Cl-],-0.831
22,CC1CCN(CCOc2cc(Cl)ccc2Cl)CC1,-33.8
23,O=C(Cc1coc2cc3c(cc12)CCC3)OCc1cc(=O)n2c(n1)sc1ccccc12,4.53

row,Structure (SMILES),"hERG current change (%, negative = inhibition) at 10uM [%]"
1,NC(=O)CC(NC(=O)c1ccccc1)c1ccc(NCC2CC2)c([N+](=O)[O-])c1 (stereo not shown),-35.3
2,Cc1oc(-c2ccc(Cl)cc2)nc1CN1CCC(C(=O)NCCCN2CCCC2=O)CC1,-33.9
3,CN1CCN(c2nc3c(c(=O)[nH]c(=O)n3C)n2Cc2cccc3ccccc23)CC1,-27.6
4,CCOc1ccc2nc(N(CCN(C)C)C(=O)c3ccc4c(c3)CCCC4)sc2c1.Cl,-1.63
5,O=S(=O)(NCC(c1ccco1)N1CCN(c2ccccc2F)CC1)c1ccc(F)cc1 (stereo not shown),-11.2
6,CCOC(=O)C1(CCc2ccccc2)CCN(Cc2ccc(NC(C)=O)cc2)CC1,-76.6
7,Cc1ccc(NC(=O)c2ccc(N3CCCC3=O)cc2)cc1S(=O)(=O)N1CCCCC1,-3.33
8,CC(=O)Nc1cc(C(=O)N2CCc3ccccc3C2)ccc1Sc1ccc(C)cc1,-53.6
9,Cc1cc(C)cc(NC(=O)CSc2ncc(S(=O)(=O)c3ccccc3)c(=O)[nH]2)c1,13.6
10,CCOc1c(Cl)cc(CNc2ccc(S(N)(=O)=O)cc2)cc1OC,-3.11
11,CN(C)S(=O)(=O)Nc1cccc(Br)c1,-14.2
12,OC(c1ccc(Cl)cc1)C(O)c1nc2ccccc2[nH]1 (stereo not shown),-2.47
13,O=C(NCc1cccs1)c1cc(-c2cccc(Cl)c2)on1,-16.1
14,Cc1ccc(/C=C2\C(=N)N3N=C(CC(=O)N4CCCCC4)SC3=NC2=O)cc1,17.4
15,O=C(CN1CCN(C(=O)C2CCCO2)CC1)Nc1ccc(Cl)c(Cl)c1 (stereo not shown),-22.5
16,CCN1CCN(CCCNC(=O)CCC(=O)N2CC(C)Oc3ccc(C)cc32)CC1 (stereo not shown),-12.5
17,CCOC(=O)CC(NC(=O)c1cc2ccccc2oc1=O)c1cccc([N+](=O)[O-])c1 (stereo not shown),-58.5
18,Cc1ccc(C(=O)O)cc1S(=O)(=O)N1CCC(C(=O)O)CC1,-4.77
19,O=C(NCC1CCCN(Cc2cccc(F)c2)C1)c1cccc2ccccc12 (stereo not shown),-17.6
20,Cc1nn(C(=O)c2ccco2)c(C)c1Sc1ccc(Br)cc1,-4.64
21,COCCN1C=C2C(=O)C(C)(OC(=O)CCC(=O)OC)C(=O)C(Br)=C2C=C1c1ccc(OC)cc1 (stereo not shown),7.96
22,Cc1cc(C)nc(SCc2ccc([N+](=O)[O-])cc2)n1,-17
